Assay results from PubChem BioAssay AID1347071 (National Center for Advancing Translational Sciences (NCATS), 2019).
In all, about 410,000 compounds went through this assay and about 260 (0.063%) were called active. Entries that show only a call come without a potency. Inconclusive results (about 2%) are left out. This is one part of a sample in which actives are shown more often than they occur. The call rests on the fitted dose curve; in most records, active means well fitted activation curve with a large enough effect; inconclusive means small, poorly fitted or top-dose-only effect; inactive means no such curve, though single readings can be large or run the other way.
Potency means the concentration at half of the fitted maximal effect.

Experiment: qHTS for compounds that reverse cellular toxicity of Amyloid beta (A-beta) peptide in yeast: Primary Screen; further: nearly all actives have a fitted effect of over 55% in size
Conditions: yeast expressing A-beta42, growth rescue, OD600, 48 h; series mostly up to 46.1 µM
Description: The A-beta peptide is produced by the processing of the amyloid precursor protein (APP) by two proteases, beta and gamma secretases. […] A-beta42 is regarded as the most amyloidogenic form due to its hydrophobicity; however, precisely how A-beta42 induces neurotoxicity is unclear. To understand further this biology and its potential therapeutic implications for human neurodegenerative disease, a quantitative high-throughput screen for compounds that reverse the cellular toxicity of the A-beta peptide was developed. A yeast based screen was used because it recapitulates the salient feature of protein mis-folding disorder accurately. This cell-based phenotypic screen provides a significant, unbiased advantage by letting the compounds and models inform us which proteins or pathways are most relevant. The ideal chemical candidates would therefore have activity in both our primary yeast and secondary neuronal toxicity assays, as well as in mouse models. They will be valuable tools for dissecting diverse protein homeostasis pathologies and could potentially become the focus for future pre-clinical development. For this luminescence assay, inhibition of A-beta rescues the toxic effect in the yeast cell, resulting in increase of signals and the desired phenotype of "Activator". This screen is run against the Molecular Libraries Small Molecule Repository (MLSMR) and the NCGC Sytravon Library Collection.
NIH Chemical Genomics Center [NCGC]
NIH Molecular Libraries Probe Centers Network [MLPCN]
Assay Submitter (PI): Susan Lindquist, Whitehead Institute, Massachusetts Institute of Technology
[1] Vassar R,et al (1999). Beta-secretase cleavage of Alzheimer's amyloid precursor protein by the transmembrane aspartic protease BACE. Science. 286: 735-741.
[2] Yan R, et al (1999). Membrane-anchored aspartyl protease with Alzheimer's disease beta-secretase activity. Nature. 402: 533-536.
Two and a half microliter / well of yeast growth medium were dispensed in a 1536 assay plate. Compounds were pinned using the Kalypsys robotic system followed by addition of 2.5 uL / well yeast solution. The assay plates were incubated at 30 C. After 48 hr, the absorbance signal at 600 nm was obtained using the PerkinElmer ViewLux plate reader to assess yeast growth. The data was normalized to the positive control of an equimolar mixture of ferric chloride (FeCl3) and clioquinol and to the negative control DMSO.
With `COc1ccc(NS(=O)(=O)c2cc3c4c(c2)CC(=O)N4CCC3)cc1Cl` the Potency was “inactive”.
For `COc1ccc(-c2cn3nc(N4CCCC(C(=O)NCCCOC(C)C)C4)sc3n2)cc1` (stereo not drawn), the Potency was “inactive”.
In the case of `COc1cccc(CN2CCc3nc(SCC(=O)Nc4ccccc4)[nH]c(=O)c3C2)c1`, the Potency is reported as “inactive”.
For `CCOc1ccc(-n2c(C)nc3c(cnn3-c3ccc(C)cc3)c2=O)cc1`, the Potency was “inactive”.
For `O=C(CSc1nccn1-c1ccc(F)cc1)Nc1cccc2ccccc12`, the Potency was “inactive”.
In the case of `CSc1nsc(SC)c1NC(=O)OC1CCCCC1`, the Potency is reported as 4.47 µM (active).
With `CC1=C(C(=O)OCc2ccc(C)cc2)C(c2c(Cl)cccc2Cl)CC(=O)N1` (stereo not drawn) the Potency was “inactive”.
For `O=C(/C=C/c1ccccc1)N1CCN(Cc2cc(=O)n3nc(-c4ccccc4F)sc3n2)CC1`, the Potency was “inactive”.
For `CCCCCn1c(=O)[nH]c2cc(C(=O)NCCN(C)CCCC)ccc2c1=O`, the Potency was “inactive”.
For `COc1ccc(S(=O)(=O)c2cn(C)c3cc(N4CCCCC4)c(F)cc3c2=O)cc1`, the Potency was “inactive”.
In the case of `CCOC(=O)c1nnn(CC(=O)NC(=O)Nc2ccccc2F)c1C(=O)OCC`, the Potency is reported as “inactive”.
In the case of `Cc1nn(-c2ccc(F)cc2)c(-n2cccc2)c1C(=O)N1CCN(c2ccccc2)CC1`, the Potency is reported as “inactive”.
With `Cc1ccc2nc(COc3cccc(NC(=O)c4cccc(Cl)c4)c3)cc(=O)n2c1` the Potency was “inactive”.
For `COc1cccc(CNC(=O)CN2C(=O)CCc3cc(S(=O)(=O)N4CCOCC4)ccc32)c1`, the Potency was “inactive”.
For `CC(=O)N1CCCc2ccc(NS(=O)(=O)c3ccc(F)cc3F)cc21`, the Potency was “inactive”.
For `CCOC(=O)c1cc(NC(=O)c2ccc(F)cc2)c(=O)n2c1oc1ccccc12`, the Potency was “inactive”.
With `CCCC12CN3CC(C)(CN(C1)C3c1ccccc1Cl)C2=O` (stereo not drawn) the Potency was “inactive”.
For `COc1ccc(CNC(=O)Cc2coc3ccc(C(C)C)cc23)cc1`, the Potency was “inactive”.
In the case of `COc1ccc(OC)c(CCNC(=O)CCCn2c(=O)c3cccn3c3cccnc32)c1`, the Potency is reported as “inactive”.
With `N#Cc1nc(/C=C/c2ccc(F)cc2)oc1NC1CCCCC1` the Potency was “inactive”.
For `CC1=C(C(=O)Nc2ccccc2Cl)C(c2cccs2)n2ncnc2N1` (stereo not drawn), the Potency was “inactive”.
With `COCCn1c(CCC(=O)Nc2cc(C)ccc2C)nc2cccnc21` the Potency was “inactive”.
In the case of `COc1cc(OC)c(OC)cc1/C=C/c1nc2cc3ccccc3cc2c(=O)n1-c1ccc(F)c(Cl)c1`, the Potency is reported as “inactive”.
With `COc1ccc(CCNC(=O)c2cc3cccc4c3n2CC(C)S4)c(OC)c1OC` (stereo not drawn) the Potency was “inactive”.
For `CCOC(=O)C1CCN(C(=O)CSc2c3c(nc4ccc(Cl)cc24)CCCC3)CC1`, the Potency was “inactive”.
In the case of `CCOC(=O)c1ccc(NC(=O)c2c(NCc3cccc(OC)c3)sc3c2CCC3)cc1`, the Potency is reported as “inactive”.
In the case of `CCc1cc2c(cc3c(=O)n(CC(=O)NCc4cccc(Cl)c4)nc(CC)n32)s1`, the Potency is reported as “inactive”.
In the case of `Cc1onc(-c2ccc(F)cc2F)c1C(=O)Nc1cccc(C(F)(F)F)c1`, the Potency is reported as “inactive”.
In the case of `CCC(=O)Nc1ccccc1-c1nc2ccccc2n(CC(=O)Nc2ccc(C)c(C)c2)c1=O`, the Potency is reported as “inactive”.
For `CCC(=O)N1c2ccccc2CC1C(=O)N1CCN(c2ccccc2)CC1` (stereo not drawn), the Potency was “inactive”.
With `COc1ccc2cc(CNc3ccc(OC)c(OC)c3)c(=O)n(CC(=O)Nc3ccccc3F)c2c1` the Potency was “inactive”.
With `O=C(NC1CCCCC1)c1ccc2c(c1)N(Cc1ccc(Cl)cc1)C(=O)c1ccccc1S2=O` (stereo not drawn) the Potency was “inactive”.
For `Cc1ccc(-c2cc(C(=O)Oc3ccccc3Cl)no2)cc1C`, the Potency was “inactive”.
For `CCc1ccccc1NC(=O)N1CCN(C(=O)c2nsc3ccccc23)CC1`, the Potency was “inactive”.
For `Cc1ccc(Oc2c(C(F)(F)F)oc3c(CN4CCCCC4)c(O)ccc3c2=O)cc1`, the Potency was “inactive”.
In the case of `CCCn1c2ccccc2c2cnn(CC(=O)N3CCCC(C(=O)OCC)C3)c(=O)c21` (stereo not drawn), the Potency is reported as “inactive”.
In the case of `CCCCOC(=O)CSc1ncnc2sc3c(c12)CCC(C)C3` (stereo not drawn), the Potency is reported as “inactive”.
With `CCOC(=O)c1cccc(NC(=O)C(Cc2ccccc2)NS(=O)(=O)c2cccc3nsnc23)c1` (stereo not drawn) the Potency was “inactive”.
For `Cc1ccc(CNS(=O)(=O)c2ccc(-c3cc(C(F)(F)F)on3)s2)cc1`, the Potency was “inactive”.
For `O=S(=O)(Nc1ccc2nc(-c3cccc(Cl)c3)oc2c1)c1ccccc1`, the Potency was “inactive”.
With `COc1cc2c(cc1OC)C(COc1ccc(F)cc1)N(C(=O)c1ccccc1F)CC2` (stereo not drawn) the Potency was “inactive”.
With `Cc1cccc(N2CCN(C3=C(c4ccccc4)C(=O)c4ccccc43)CC2)c1C` the Potency was “inactive”.
In the case of `Cn1c(=O)cc(OCC(=O)N2CCN(c3ccccc3)CC2)c2ccccc21`, the Potency is reported as “inactive”.
In the case of `CC(C)n1c(=S)[nH]c2cc(C(F)(F)F)ccc21`, the Potency is reported as 12.6 µM (active).
In the case of `Cc1ccc(S(=O)(=O)c2nc(-c3cccs3)oc2N2CCCCC2)cc1`, the Potency is reported as “inactive”.
In the case of `COCCn1c(SCC(=O)c2cc(C)ccc2C)nc2cc(C(=O)NC3CCCC3)ccc2c1=O`, the Potency is reported as “inactive”.
For `Cc1cccc(-n2ccnc2SCC(=O)Nc2cccc3ccccc23)c1C`, the Potency was “inactive”.
In the case of `Cc1csc2nc(COC(=O)c3ccc(NC(=O)COc4ccccc4F)cc3)cc(=O)n12`, the Potency is reported as “inactive”.
For `COc1ccc(OC)c(CNC(=O)Cn2nc(C)c3c(C)n(-c4ccccc4)nc3c2=O)c1`, the Potency was “inactive”.
In the case of `COc1ccc(-n2ccn(CC(=O)Nc3ccc(C)c(C)c3)c(=O)c2=O)cc1OC`, the Potency is reported as “inactive”.
With `COc1ccc(Cn2ccn(CC(=O)Nc3cc(C)ccc3C)c(=O)c2=O)cc1` the Potency was “inactive”.
With `COCCN(Cc1ccco1)C(=O)Cn1ncc2c([nH]c3ccccc32)c1=O` the Potency was “inactive”.
In the case of `CCn1c2c(c(=O)n3ncc(C(=O)N4CCN(c5ccccc5)CC4)c13)CN(Cc1ccc(OC)cc1)CC2`, the Potency is reported as “inactive”.
